Assay outcomes: PubChem BioAssay, Sanford-Burnham Center for Chemical Genomics
p-CIP stab down – p/CIP protein destabilization; Q05BA5; F442A p/CIP-EGFP cells, EGFP fluorescence, 16 h; decrease of EGFP signal, % at 10 µM; actives 0.01% (n = 290,000); AID 1984;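 active = EGFP signal decrease of at least 30% at 10 µM or well 3 SD below plate mean, unless failing retest; inactive = the rest, including hits failing retest or dose response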
FAS-TE inh – inhibitors of human fatty acid synthase thioesterase domain | inhibition, % at 15 µM | P49327 | recombinant FAS-TE, OMFH fluorogenic substrate, fluorescence endpoint | actives 0.67% (n = 360,000);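 active = compounds whose normalised, plate-corrected inhibition of enzyme fluorescence in the single-dose primary screen is 50% or more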;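 also: 0% = DMSO with enzyme and 100% = substrate without enzyme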
MPTP block – blocks calcium-induced mitochondrial swelling; inhibition, % at 10 µM; actives 1.4% (n = 360,000); AID 602449; isolated mouse mitochondria, Ca2+ swelling absorbance, 30 min;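 active = inhibition of 50% or more, scaled per plate between neutral and stimulator controls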;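 also: 0% = DMSO wells given calcium and 100% = 1 mM EGTA wells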
NR3A LBD binder – NR3A (human) ligand-binding domain modulation; NR3A LBD differential scanning fluorimetry, Tm shift; 0% = protein alone, 100% = glycine-bound protein; Tm shift relative to glycine control, % at 25 µM; actives 2.5% (n = 340,000); AID 1259313;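 active = melting temperature shift of at least 10% of the positive control shift, at one fixed dose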
beta cell repl – MIN6 beta-cell proliferation induction | proliferation, % at 10 µM | actives 0.29% (n = 330,000) | MIN6 cells proliferation, ATPlite luminescence, 48 h; cells starved in 0.2% serum; 100% = growth in 10% serum;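 active = compounds whose signal lies at least 3.5 SD above the mean of all wells on their plate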;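 also: 0% = DMSO-treated cells in low-serum medium and 100% = 10% serum control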
MPTP counter – Rhodamine 123 counter-screen of mitochondrial pore hits; isolated mitochondria, membrane potential, Rhodamine 123 fluorescence; actives 78% (n = 5,000); shares compounds with MPTP block; inhibition, % at 10 µM; in the data active = inhibition above about 22%;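 also: 0% = DMSO vehicle and 100% = positive control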
An asterisk follows results filed as active; · = no result given. A selection: hits, their analogues and other compounds. The true share with any hit is near 4.1%.

SMILES	p-CIP stab down	FAS-TE inh	MPTP block	NR3A LBD binder	beta cell repl	MPTP counter
COc1ccc([C@H]2C[C@@H](O)[C@H](n3cc(COC(=O)c4ccccc4)nn3)CN2C(=O)C2CCCCC2)cc1	·	-3.2	0.4	·	·	·
Clc1cccc(Cl)c1CON/C=N/c1ncnc2sccc12	-10.5	15.3	69.4*	-34.2	0.5	40.8*
O=[N+]([O-])c1ccc(NS(=O)(=O)c2ccc(Cl)c(Cl)c2)cc1	·	36.8	85.8*	·	·	102.4*
Cc1ccc(CCNc2ncnc(Cl)c2N)cc1	·	-1.9	100.6*	8.2	·	108.2*
COCCNC(=O)c1ccc(CSc2nc3ccccc3s2)cc1	3.6	-1.5	0.0	0.1	-1.8	·
COc1ccc(/C=C/C(=O)OCC(=O)NC2CCCCCCC2)cc1	·	15.5	-0.7	5.0	-4.2	·
Cc1cc2nc(C(C)(C)C)c(Cc3cccc(F)c3)n2c(C)c1Br	·	17.6	2.5	·	·	·
O=C(Nc1ccc(S(=O)(=O)N2CCOCC2)cc1)c1cc(-c2cc(Cl)ccc2O)n[nH]1	-2.7	17.9	74.7*	36.2*	-7.3	61.3*
Cc1nc2ccc(C(=O)Nc3ccc4c(c3)OCC(=O)N4)cn2c1N(C)C(=O)CCc1ccccc1	·	-4.7	-0.5	·	·	·
O=C(Cc1ccccc1)NC(=S)Nc1cccc(C(F)(F)F)c1	36.1	15.8	5.2	-2.8	-4.6	·
CCOC(=O)c1c(NC(=O)C2c3ccccc3Oc3ccccc32)sc(C(N)=O)c1C	-0.3	-4.9	-4.4	-10.4	-2.5	·
CN1CC(O)(C(O)C(O)C(O)CO)SC1=S (stereo not given)	·	-5.5	-0.2	·	·	·
C[n+]1cccc(/C=N/Nc2nc(Cl)c(C#N)c(Cl)c2Cl)c1	-4.5	8.8	65.4*	-0.1	-1.2	64.4*
Cc1cc(C)c(S(=O)(=O)NCc2ccncc2)c(C)c1	-1.8	-5.5	86.7*	-0.7	-5.5	71.5*
CC(C)CCN1C(=O)c2ccc(C(=O)Nc3ccc(Br)cc3C(=O)O)cc2C1=O	7.0	-132.0	92.7*	0.3	-0.8	45.9*
O=[N+]([O-])c1ccc2c(c1)C(=NO)c1cc(Cl)c(Cl)cc1-2	·	-149.6	60.8*	-15.4	·	36.3*
O=C(Nc1cccc(-c2csc(Nc3ccccc3)n2)c1)c1cc([N+](=O)[O-])cc(C(F)(F)F)c1	-0.2	4.1	6.7	7.9	-6.3	·
O=C(CCc1ccccc1)NC(NC(=S)Nc1ccc(Br)cc1)C(Cl)(Cl)Cl (stereo not given)	3.4	3.6	80.8*	13.7*	-4.0	81.2*
COCCNC(=O)C1(C)CCN(C(=O)c2sc(-c3ccccc3)nc2C)C1 (stereo not given)	·	-9.1	1.3	·	·	·
O=C(Nc1ccc(N2CCCC2)c(Cl)c1)c1ccc([N+](=O)[O-])cc1	9.7	14.4	76.4*	1.2	-2.8	75.6*
C=CCSc1nsc(NC(=O)Nc2ccc(F)cc2)n1	-21.6	17.3	98.3*	27.6*	-5.6	78.4*
CC(C)c1nn2c(N)c(/C=C3\C=Nc4ccccc43)c(=O)nc2s1	0.5	-5.8	5.9	0.6	-0.1	·
O=C(NC1CCCC1)C(C1CC1)n1c(-c2ccnc3ccccc23)nc2ccccc21 (stereo not given)	·	·	2.6	·	·	·
COc1ccc2cc(C3CC(c4ccco4)=NN3S(C)(=O)=O)c(Cl)nc2c1 (stereo not given)	-4.0	-3.4	1.4	0.2	-0.8	·
Cc1cc(C(=O)Nc2ccc(N3CCCC3)c(Cl)c2)ccc1[N+](=O)[O-]	6.0	39.4	80.2*	-24.9	-4.5	85.9*
SMILES	p-CIP stab down	FAS-TE inh	MPTP block	NR3A LBD binder	beta cell repl	MPTP counter
CN(C)S(=O)(=O)c1cccc(NC(=O)CO/N=C(\N)c2ccccc2)c1	·	-3.0	-0.6	1.8	-1.0	·
Fc1cc(Br)ccc1NC(=S)NCCc1ccccc1	-17.4	19.2	78.9*	30.5*	-2.8	83.4*
CCc1nc2ccc(C(=O)NCCc3c[nH]c4ccccc34)cn2c1N(C=O)CCC(C)C	·	5.9	-1.1	·	·	·
CC(c1cccnc1)N(CCN(C)C)C(=O)Nc1ccc(Cl)cc1 (stereo not given)	-2.6	-1.9	0.7	-2.6	5.7	·
CC(=NO)c1ccc2c(c1)C(=NO)c1ccccc1-2	·	-41.0	0.9	1.3	·	·
CC1(C)SC(=S)N(NC(=O)Nc2cccc3ccccc23)C1N(O)C(=O)Nc1ccccc1 (stereo not given)	-7.1	-106.0	94.9*	23.2*	0.0	73.7*
FC(F)(F)c1cccc(NC(=S)NNC(=S)NCc2ccccc2)c1	6.6	17.3	79.4*	8.7	-4.2	71.8*
COc1ccc(-c2cc3c(=O)n(CC(=O)NCCCN4CCN(Cc5ccccc5)CC4)ncn3n2)cc1	-12.4	-3.1	91.0*	5.0	-7.9	51.3*
